Most compounds without a hit are left out; they make up all but 1.9% or so of the library.
PINK1 expr mod – changes PINK1 expression; PINK1 immunofluorescence, high-content cytometry, 24 h; Potency, µM (series often up to 76.6 µM), inactives show at the highest dose activation (PINK1 increase), usual class: activators; 410,000 compounds, 0.2% hits; AID 624263; active = well fitted activation curve with a large enough effect; inconclusive = small, poorly fitted or top-dose-only effect; cell line not stated here; also: potency is read from the fitted curve at half-maximal effect; % of control where 0% means no effect; nearly all actives have a fitted effect of over 65% in size
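Compound titrations (5 concentrations, 24 h) on a stable cell line; DMSO and CCCP controls. Endpoint: fixed-cell PINK1 immunofluorescence with mitochondrial, cell and nuclear markers, scanned by microplate cytometer.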
Menin-MLL FL inh – inhibitors of human menin-MLL interaction, wild-type MLL peptide; FP activity change, % at 61.4 µM; 290,000 tested, under 10 active; Fluorescence polarization, fluorescein-MLL peptide displacement from menin; AID 1766; active = well fitted curve in the direction sought with a large enough effect in the polarisation, not every such curve was filed as active; inconclusive = small, poorly fitted or top-dose-only effect, or effect the other way, or a change in a side signal; inactive = no such curve, though single readings can be large or run the other way; the % refers to the polarisation; also: % of control where 0% means no effect
Menin-MLL TR inh – menin-MLL binding inhibition, Texas Red mutant peptide | AID 1768 | 270,000 compounds, 0.23% hits | Menin + Texas Red MLL mutant peptide, fluorescence polarization | Potency, µM (top dose mostly 61.6 µM), for inactives: at the top dose FP activity change, negative = inhibition, most hits filed as inhibitors; active = well fitted inhibition curve with a large enough effect in the polarisation, with a control signal flat, not every such curve was filed as active; inconclusive = small, poorly fitted or top-dose-only effect, or effect the other way, or a change in a side signal; inactive = no such curve, though single readings can be large or run the other way; the % refers to the polarisation; also: potency is read from the fitted curve at half-maximal effect; % of control where 0% means no effect
MLL CXXC-DNA inh – MLL CXXC-DNA interaction inhibition; Q03164; MLL-CXXC / FITC-HOXA9 DNA fluorescence polarization; Potency, µM (highest dose often 115 µM), for inactives: at the highest dose activity change, negative = inhibition, hits mostly inhibitors; 290,000 compounds, 0.037% hits; AID 2662; active = well fitted inhibition curve with a large enough effect in the polarisation, with a control signal flat, not every such curve was filed as active; inconclusive = small, poorly fitted or top-dose-only effect, or effect the other way, or a change in a side signal; inactive = no such curve, though single readings can be large or run the other way; the % refers to the polarisation; also: potency is read from the fitted curve at half-maximal effect
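Fluorescence polarization: 7 uM MLL-CXXC (stock) preincubated 5 min with compounds, then 50 nM fluorescein-HOX-A9 DNA (stock) added; 30 min ambient. Buffer 50 mM Tris-HCl pH 7.5, 50 mM NaCl, 1 mM DTT, 0.05% BSA.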
Epigenetic derep – derepresses silenced GFP reporter in murine cells; murine LDR cells, GFP reporter derepression, 30 h; Potency, µM (titrated, usually from 53.9 µM), for the others: at the top dose GFP activation, most hits filed as activators; 280,000 compounds, 0.2% hits; AID 1865; active = well fitted activation curve with a large enough effect; inconclusive = small, poorly fitted or top-dose-only effect; also: potency is read from the fitted curve at half-maximal effect; % of control where 0% means no effect; nearly all actives have a fitted effect of over 60% in size
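GFP-positive cell count by laser-scanning cytometry (objects 20–120 um) after 30 h, 37 C compound exposure of murine LDR cells; reporter is CMV-GFP integrated at a silenced locus, inducible by HDAC or DNMT inhibitors.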
ClpP mod – qHTS Assay for Activators of ClpP; ATP-dependent Clp protease proteolytic subunit (Bacillus subtilis (strain 168)), P80244; purified B. subtilis ClpP, FRET peptide cleavage, 20 min; Potency, µM (series often up to 57.5 µM), inactives show at the top dose activity change, negative = active; 340,000 compounds, 1.9% hits; AID 651965, 2013; active = well fitted falling curve with a large enough effect; inconclusive = small, poorly fitted or top-dose-only effect; inactive = no such curve, though single readings can be large or run the other way; also: potency is read from the fitted curve at half-maximal effect; the source files actives as falling curves though it sought activators and does not explain the sign; nearly all actives have a fitted effect of over 65% in size
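FRET quenching reversal measured ClpP activation: 10 microg/mL B. subtilis ClpP at pH 8 with the FRET-FV decapeptide, read at 430 nm after 320 nm excitation. The 20-min minus 0-min signal was scaled between DMSO/no-enzyme wells and ADEP (5.8 microM final).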
The depositor's hits bear a star; u = inconclusive; x = not tested or not shown; ! = not active in a repeat; [ ] = remark or other dose.

SMILES	PINK1 expr mod	Menin-MLL FL inh	Menin-MLL TR inh	MLL CXXC-DNA inh	Epigenetic derep	ClpP mod
Cn1c2ccc(F)cc2c2ncn(CCCN(CCO)CCO)c(=O)c21	5%[38.3 µM]	0	u	-1%	-1%	28µM*
CN(C)c1ccc(/C=C/c2ccnc3ccc(Br)cc23)cc1	6%	x	x	x	x	2%
COc1cc(/C=C2\SC(N3CCC(C)CC3)=NC2=O)ccc1O	1%	u	-19%	66%	x	14µM*
CCOC(=O)Nc1cc(=O)c2ccccc2o1	9%[38.3 µM]	0	2%	9%	-1%	32µM*
Oc1ccccc1C=Nc1ccccc1-c1nc2ccccc2[nH]1	4%	6	13%	10%	0%	28µM*
COC(=O)c1cc(CNC(=O)c2ccncc2)cc(NC(=O)c2ccccc2Cl)c1	0%	x	x	x	x	x
Cc1oc2cc(O)ccc2c(=O)c1-c1cnn(-c2ccccc2)c1	3%	2	28%	3%	-1%	32µM*
CCN(CC)C(=S)SCC(=O)c1ccccc1	-1%	0	19%	-9%	-3%	6%
COc1cc2c(cc1OC)CN(C(=S)Nc1cccc(Cl)c1C)CC2	3%	0	x	6%	3%	32µM*
O=c1c2ccccc2nc(COc2ccccc2)n1/N=C/c1ccc(O)cc1O	0%	3	x	11%	0%	10%
COc1cc(=O)n2c(c1C(=O)NCc1ccco1)CCN(Cc1c(F)cccc1F)CC2	0%	x	x	x	x	x
CC1CCN(S(=O)(=O)c2cccc(-c3cn4cc(Cl)ccc4n3)c2)CC1	3%	1	-1%	5%	4%	35µM*
NC(=O)c1ccccc1NS(=O)(=O)c1ccc2c(c1)OCCO2	x	-4	-1%	-7%	-3%	25µM*
CC(C)Cn1nnnc1S(=O)(=O)Cc1ccccc1	x	0	-13%	x	0%	x
O=C(Nc1ccc(Cl)cn1)c1cnn2c1NC(=C1CC1)C=C2C(F)F	1%	x	x	x	x	70%
COc1ccc(-c2cc(C(F)(F)F)nc(SCC(=O)Nc3cc(C)on3)n2)cc1OC	9%	0	11%	2%	-3%	13µM*
CCC1(CC)Cc2ccccc2-c2nc(NCCO)[nH]c(=O)c21	-5%[38.3 µM]	1	6%	-1%	1%	6.3µM*
Cc1ncc2c(c1CNC(=O)c1ccccc1F)CCN(C(=O)c1[nH]c3ccc(Cl)cc3c1C)C2	4%	x	x	x	x	x
CC1CN(c2cc(-c3ccccc3)c3ccccc3n2)CC(C)O1 (stereo unspecified)	4%	3	1%	-1%	-1%	25µM*
N#Cc1cc(-c2ccccc2)cn(Cc2c(Cl)cccc2Cl)c1=O	2%[38.3 µM]	1	8%	2%	-3%	28µM*
CCN(CC)C1CCN(C(=O)c2cnn(-c3nccc(-c4ccco4)n3)c2C(C)C)C1 (stereo unspecified)	0%	x	x	x	x	x
Fc1ccc(-c2cc(C(F)(F)F)nc(-n3cc(Cl)cn3)n2)cc1	10%	-1	8%	4%	1%	-13%
CCOC(=O)c1ccc(CC(=O)c2oc3cc(O)ccc3c2C)o1	7%[38.3 µM]	u	12%	-4%	0%	32µM*
C/C(=N\NC(=O)c1ccc(N)cc1)C1CC1	-1%	x	x	6%	x	-4%
C/C=C1\COC(C(=O)NCCOCCO)(C(F)(F)F)C=C1C=C1CCCCC1 (stereo unspecified)	x	-2	u	x	x	x
SMILES	PINK1 expr mod	Menin-MLL FL inh	Menin-MLL TR inh	MLL CXXC-DNA inh	Epigenetic derep	ClpP mod
Cc1ccccc1CNC(=O)c1cccc(NC(=O)N2CCSc3ncccc32)c1	-1%	x	x	x	0%	32µM*
COc1ccc(O)c(C(=O)N2CCC3(CC2)c2ccccc2[C@@H](NC(=O)c2ccccn2)[C@@H]3OC)c1	0%	x	x	x	x	x
Cc1cc(CNC(=O)C2CCC(=O)N(Cc3cccc(C(F)(F)F)c3)C2)no1 (stereo unspecified)	-1%	0	-6%	-3%	x	1%
COc1cc(OC)c(NC(=O)C(C)n2c(=O)cc(-c3ccccc3)c3c(C)nn(C)c32)cc1Cl (stereo unspecified)	4%	x	x	x	1%	32µM*
COc1cc(/C(C)=N/NC(=O)c2ccc(CSc3nncn3C)cc2)cc(OC)c1OC	1%	0	-13%	8%	0%	-1%
COc1cccc(-c2cc(C(=O)Nc3cc(OC)c(OC)c(OC)c3)no2)c1	11µM*	1	42%	4%	2%	-3%
Cc1ccc(S(=O)(=O)N(CC(=O)Nc2cccc([N+](=O)[O-])c2)C2CCCCC2)cc1	7%	-2	u	14%	-3%	-1%
Cc1cccc2cc(CN(CC3CCCO3)C(=O)c3ccccc3F)c(N(C)C)nc12 (stereo unspecified)	0%	x	x	x	x	x
O=C(NCc1ccc2c(c1)OCO2)c1ccc2c(c1)C(=O)N(Cc1cccnc1)C2=O	-2%	-2	-15%	2%	-1%	18µM*
CN(C)c1ccc(/C=C/N2C=CCc3c2ccc2ccccc32)cc1	x	x	x	x	x	-7%
COc1ccc(-c2nc(CSCC(=O)NCc3ccc4c(c3)OCO4)c(C)o2)cc1OC	0%	12	-17%	20%	-1%	-15%
CCOc1ccc(C(=O)NCc2ccccn2)cc1	-3%[38.3 µM]	2	-7%	10%	0%	-3%
CCOC(=O)Nc1nnc(-c2ccc(OC)cc2)s1	-5%[38.3 µM]	0	-7%	1%	1%	13µM*
COC(=O)c1[nH]c2ccc(C)cc2c1NC(=O)CN1CCCC(C)(C)C1	0%	3	34%	-8%	-1%	18µM*
N#C/C(=C/c1ccc(N2CCCCCC2)o1)c1cccc(F)c1	8.9µM*	u	32%	-2%	u	-2%
C[C@@H](C1[C@@H](O)CC2C3C=CC4C[C@@H](O)CC[C@]4(C)[C@H]3CC[C@@]21C)[C@@H]1CCCCN1 (stereo partly specified)	x	0	-2%	x	-1%	x
O=C(Nc1ccc(F)cc1)N(CCCN1CCOCC1)Cc1cc2cc3c(cc2[nH]c1=O)OCCO3	3%	1	-14%	14%	11%	25µM*
O=[N+]([O-])c1ccc(O)c(C(C#Cc2ccccc2)N2CCOCC2)c1 (stereo unspecified)	40µM*	1	x	0%	0%	x
CCCCC(=O)OCCNC(=O)c1cc2ccccc2oc1=O	-1%	2	7%	4%	0%	25µM*
NC(=S)NCCC[C@H](N)C(=O)O	x	x	x	x	2%	x
COc1cccc(C(=O)N2CCCC(c3nc(SCCN4CCOCC4)ncc3C)C2)c1 (stereo unspecified)	2%	x	x	x	x	x
CC1CN(CCC(=O)NC(c2cccnc2)C(F)(F)F)Cc2cc(Cl)ccc2O1 (stereo unspecified)	0%	x	x	x	x	x
c1coc(-c2nnc3n2C2(CCCC2)Cc2ccccc2-3)c1	4%[38.3 µM]	2	-3%	7%	3%	u
